Measurements: PubChem BioAssay
Several values for one entry are separate records, joined by “and”; a condition that tells them apart may be missing. Identical values can stand only once. Activity calls are given as the source filed them.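 Rule for the calls, unless noted: active = thallium flux through the channel raised or lowered by more than 3 SD from vehicle-only wells, actives on both sides; inactive = the rest.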

Experiments:
[1] = P. berghei load reduction in hepatocytes – cell-based, HepG2, luciferase luminescence, HepG2 viability, primary screen (AID 624349; in the data active = parasite load remaining mostly below about 12%, no sharp cut-off; inactive = mostly above about 10%;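 note: 100% = mean of DMSO negative control wells on the same plate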); settings: P. berghei liver stage in HepG2, luciferase luminescence, concentration not given here; parasite load remaining: stronger effect = lower value; viability: measured here: HepG2 viability without parasites
[2] = signal quenchers or enhancers, Cy5 substrate/SSB – biochemical, NIH Clinical Collection, E. coli SSB, artefact control for HCV NS3 helicase inhibitor project (AID 743268; call rule not given here); settings: Cy5-oligo bound E. coli SSB, fluorescence interference
[3] = tested on: Hepatitis C virus NS3 helicase; assay: blockers of NS3h binding to DNA – biochemical, fluorescence polarization, NIH Clinical Collection, primary screen (AID 743270; call rule not given here); settings: NS3 helicase binding to Cy5-dT15 DNA, stronger effect = higher value, concentration not given here
[4] = target: Single-stranded DNA-binding protein (Escherichia coli (strain K12)) (UniProt P0AGE0); assay: SSB-ssDNA binding inhibitors – biochemical, fluorescence polarization, NIH Clinical Collection, counter-screen for HCV NS3 helicase inhibitor project (AID 743271; in the data active = inhibition above about 28%); settings: E. coli SSB-DNA binding, stronger effect = higher value, concentration not given here
[5] = compounds distorting NS3 helicase fluorescence signal – biochemical, NIH Clinical Collection, artefact control for HCV NS3 helicase inhibitor project (AID 743272; call rule not given here;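 note: HCV NS3 helicase with a Cy5 labelled single stranded DNA probe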); settings: fluorescence interference counterscreen, HCV NS3 helicase assay; stronger effect = lower value
[6] = tested on: Neuropilin-2 / VEGF-C interaction (human); assay: small molecules blocking Neuropilin-2/VEGF-C interaction – biochemical, microplate binding format, z-score (AID 743281; call rule not given here); settings: microplate NRP2/VEGF-C binding assay; stronger effect = lower value
[7] = modulation of C. elegans fzo-1 (AID 1259413; call rule not given here;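 note: fzo-1 mutant C. elegans worms in liquid wells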); settings: C. elegans fzo-1 modulator screen, mean read-out; stronger effect = higher value
[8] = viability loss with induced miR-34 in A549 – imaging, A549 dox-inducible miR-34, nuclei and caspase counts, primary screen (AID 1347080;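 active = compounds whose cell count with miR-34 switched on is under 0.7 times the count with it off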); settings: A549 miR-34 inducible, Hoechst nuclei count, 48 h
[9] = MELAS cybrid and Rieske KO viability enhancers – cell-based, MELAS cybrids, Rieske KO mouse fibroblasts, CellTiter-Glo, primary screen (AID 1508586;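 active = mean z-score across replicates of 1.96 or higher in either the MELAS or the Rieske mutant cell line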;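 note: z relative to plate mean and SD of compound and empty wells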); settings: low glucose
[10] = galactose survival enhancers in mitochondrial complex I cybrids – cell-based, galactose medium, ATP luminescence, primary screen (AID 1645843;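 active = z-score of at least 1.8 in each of two replicates, scored against plate mean and spread of sample wells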;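 note: positive z means more ATP and so rescue of galactose-driven cybrid death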); settings: complex I mutant cybrid cells, 72 h, stronger effect = higher value
[11] = tested on: F380Y; assay: BK channel mutant inhibitors and activators – cell-based, U2OS BacMam, thallium flux, beta subunits, selectivity assay, profiling panel (AID 1259406); settings: U2OS BacMam BK variants, at 30 µM;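 note: initial slope of Thallos dye fluorescence rise after thallium is added; log ratio against the mean of 0.3% DMSO vehicle wells on the same plate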
[12] = tested on: F380Y/beta1; assay: as above; settings: U2OS BacMam BK variants, at 30 µM
[13] = tested on: F380Y/beta2Delta; assay: as above; settings: U2OS BacMam BK variants, at 30 µM
[14] = tested on: F380Y/beta4; assay: as above; settings: U2OS BacMam BK variants, at 30 µM
[15] = target: Calcium-activated potassium channel subunit alpha-1 (Homo sapiens) + Leucine-rich repeat-containing protein 26 (Homo sapiens) (UniProt Q12791+Q2I0M4); assay: as above; settings: U2OS BacMam BK variants, F380Y/Slo1WT/gamma1, at 30 µM
[16] = tested on: R275C; assay: as above; settings: U2OS BacMam BK variants, at 30 µM
[17] = tested on: R275C/beta1; assay: as above; settings: U2OS BacMam BK variants, at 30 µM
[18] = tested on: R275C/beta2Delta; assay: as above; settings: U2OS BacMam BK variants, at 30 µM
[19] = tested on: R275C/beta4; assay: as above; settings: U2OS BacMam BK variants, at 30 µM
[20] = tested on: R275C/Slo1WT/beta2; assay: as above; settings: U2OS BacMam BK variants, at 30 µM
[21] = stronger effect = lower value, cell number ratio, induced over uninduced
[22] = measured here: relative caspase fold change +Dox/-Dox
[23] = measured here: total cells with miR-34 induction, stronger effect = lower value
[24] = measured here: total cells without miR-34 induction
[25] = MELAS cybrid survival, CellTiter-Glo 48 h, stronger effect = higher value
[26] = Rieske KO mouse fibroblast survival, CellTiter-Glo 72 h

Chain of Calcium-activated potassium channel subunit alpha-1 (Homo sapiens) + Leucine-rich repeat-containing protein 26 (Homo sapiens) (Q2I0M4 whole entry, looked up, one chain of several): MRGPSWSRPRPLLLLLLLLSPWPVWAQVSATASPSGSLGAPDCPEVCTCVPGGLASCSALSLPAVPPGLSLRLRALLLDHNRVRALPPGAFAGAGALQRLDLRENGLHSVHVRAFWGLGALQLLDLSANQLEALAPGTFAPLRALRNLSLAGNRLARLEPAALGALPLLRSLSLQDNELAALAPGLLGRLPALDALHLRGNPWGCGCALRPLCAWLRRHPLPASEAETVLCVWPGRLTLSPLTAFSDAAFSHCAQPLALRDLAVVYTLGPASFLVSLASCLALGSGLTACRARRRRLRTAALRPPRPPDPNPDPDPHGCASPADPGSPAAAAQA

CCC(C)n1ncn(-c2ccc(N3CCN(c4ccc(OCC5COC(Cn6cncn6)(c6ccc(Cl)cc6Cl)O5)cc4)CC3)cc2)c1=O (stereo not drawn)
1.39 and 1.62: fold change [8, 22]
59.8% and 65%: viability [1]
7130 and 11200: cell count [8, 24]
inactive: parasite load remaining [1] 26.8% and 13.6% | fluorescence ratio [2] 0.99 | inhibition [3] 2.77% | inhibition [4] -1.64% | fluorescence ratio [5] 1 | z-score [6] 0.805 | mean signal [7] 270 | fold change [8, 21] 0.793 and 0.866 | z-score [9, 25] -0.416 and -0.441 | z-score [10] -1.48 and 0.09 | log fold change Tl+ flux [11] 0.0299 | log fold change Tl+ flux [12] 0.0346 | log fold change Tl+ flux [13] -0.00576 | log fold change Tl+ flux [14] 0.0111 | log fold change Tl+ flux [15] 0.0139 | log fold change Tl+ flux [16] -0.015 | log fold change Tl+ flux [17] 0.0149 | log fold change Tl+ flux [18] 0.0172 | log fold change Tl+ flux [19] -0.00424 | log fold change Tl+ flux [20] 0.0617
0.947 and 1.02: z-score [9, 26]
5650 and 9680: cell count [8, 23]

CCC(CO)NCCNC(CC)CO (stereo not drawn)
10400 and 7770: cell count [8, 23]
inactive: parasite load remaining [1] 78.1% | fluorescence ratio [2] 1.1 | inhibition [3] -5.91% | inhibition [4] -2% | fluorescence ratio [5] 1.03 | mean signal [7] 252 | fold change [8, 21] 0.98 and 0.902 | z-score [9, 25] -0.216 | z-score [10] 0.45 | log fold change Tl+ flux [11] -0.0102 | log fold change Tl+ flux [12] -0.0572 | log fold change Tl+ flux [13] 0.024 | log fold change Tl+ flux [14] -0.00313 | log fold change Tl+ flux [15] -0.00134 | log fold change Tl+ flux [16] 0.00482 | log fold change Tl+ flux [17] -0.0497 | log fold change Tl+ flux [18] 0.000295 | log fold change Tl+ flux [19] -0.0366 | log fold change Tl+ flux [20] 0.0123
10600 and 8610: cell count [8, 24]
129%: viability [1]
-0.177: z-score [9, 26]
1.98 and 0.647: fold change [8, 22]

COC(=O)Nc1nc2ccc(C(=O)c3ccc(F)cc3)cc2[nH]1
1.69 and 0.533: z-score [9, 26]
85.5% and 74.5%: viability [1]
1820 and 2010: cell count [8, 23]
1490 and 1950: cell count [8, 24]
inactive: parasite load remaining [1] 68.5% and 34.2% | fluorescence ratio [2] 1.06 | inhibition [3] -1.19% | inhibition [4] -0.87% | fluorescence ratio [5] 0.95 | z-score [6] 0.511 | mean signal [7] 249 | fold change [8, 21] 1.22 and 1.03 | z-score [9, 25] -2.49 and -1.97 | z-score [10] -1.28 and -0.83 | log fold change Tl+ flux [11] -0.0412 | log fold change Tl+ flux [12] 0.0196 | log fold change Tl+ flux [13] -0.0407 | log fold change Tl+ flux [14] -0.0852 | log fold change Tl+ flux [15] 0.00265 | log fold change Tl+ flux [16] -0.0283 | log fold change Tl+ flux [17] -0.0436 | log fold change Tl+ flux [18] -0.052 | log fold change Tl+ flux [19] 0.0237 | log fold change Tl+ flux [20] 0.00461
1.31 and 0.65: fold change [8, 22]

CC(N)(Cc1ccc(O)c(O)c1)C(=O)O (stereo not drawn)
87.8%: viability [1]
active: fluorescence ratio [2] 0.1 | log fold change Tl+ flux [20] -0.125
9680 and 9750: cell count [8, 24]
inactive: parasite load remaining [1] 67.7% | inhibition [3] -3.18% | inhibition [4] -0.48% | fluorescence ratio [5] 0.96 | mean signal [7] 264 | fold change [8, 21] 1.03 and 1.02 | z-score [10] -1.27 and -1.07 | log fold change Tl+ flux [11] -0.0268 | log fold change Tl+ flux [12] -0.0706 | log fold change Tl+ flux [13] -0.0381 | log fold change Tl+ flux [14] -0.00847 | log fold change Tl+ flux [15] -0.0181 | log fold change Tl+ flux [16] -0.0316 | log fold change Tl+ flux [17] -0.0727 | log fold change Tl+ flux [18] -0.00349 | log fold change Tl+ flux [19] -0.0805
0.522 and 3.64: fold change [8, 22]
9990 and 9950: cell count [8, 23]

CCOC(=O)[C@@H](CCc1ccccc1)N[C@@H](C)C(=O)N1CCC[C@H]1C(=O)O
11000: cell count [8, 23]
inactive: parasite load remaining [1] 41.4% | fluorescence ratio [2] 1.05 | inhibition [3] -10.4% | inhibition [4] -0.48% | fluorescence ratio [5] 1 | mean signal [7] 237 | fold change [8, 21] 0.958 | z-score [10] 0.835 | log fold change Tl+ flux [11] 0.0242 | log fold change Tl+ flux [12] 0.0697 | log fold change Tl+ flux [13] 0.00383 | log fold change Tl+ flux [14] 0.0422 | log fold change Tl+ flux [15] 0.023 | log fold change Tl+ flux [16] 0.0223 | log fold change Tl+ flux [17] -0.00857 | log fold change Tl+ flux [18] -0.00135 | log fold change Tl+ flux [19] -0.0226 | log fold change Tl+ flux [20] -0.0503
0.517: fold change [8, 22]
11500: cell count [8, 24]
126%: viability [1]

Nc1nc(Cl)nc2c1ncn2[C@H]1C[C@H](O)[C@@H](CO)O1
inactive: parasite load remaining [1] 10.3% | fluorescence ratio [2] 1.02 | inhibition [3] -1.09% | inhibition [4] -3.54% | fluorescence ratio [5] 0.99 | z-score [6] -0.302 | mean signal [7] 237 | log fold change Tl+ flux [11] -0.0268 | log fold change Tl+ flux [12] -0.0427 | log fold change Tl+ flux [13] -0.00452 | log fold change Tl+ flux [14] -0.0201 | log fold change Tl+ flux [15] -0.0394 | log fold change Tl+ flux [16] 0.0195 | log fold change Tl+ flux [17] 0.022 | log fold change Tl+ flux [18] 0.0372 | log fold change Tl+ flux [19] 0.000993 | log fold change Tl+ flux [20] 0.0197
3.04: z-score [9, 26]
1.38: z-score [9, 25]
71.4%: viability [1]
